Source: PubChem BioAssay (NCATS)
Results filed as inconclusive are left out. The source made the active and inactive calls. Unless noted, the call rests on the fitted dose curve; in most records, active means well fitted curve in either direction with a large enough effect (not every such curve was filed as active); inconclusive means small, poorly fitted or top-dose-only effect, or another doubt; inactive means flat fitted curve, though single readings scatter.

Experiments:
[1] = tested on: HIV-1 nucleocapsid protein NCp7 (binding to TG oligonucleotide); assay: HIV Nucleocapsid (AID 346; call rule not given here;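 further: potency means the concentration at half of the fitted maximal effect; potency is for inhibitors that block NC binding and lower polarization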); conditions: HIV-1 NC / fluorescein-TGTGTGTG probe, fluorescence polarization
Summary of the method: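 10 nM TG4xF probe with 100 nM nucleocapsid protein in high-salt Hepes pH 7.5 (250mM NaCl) containing 1uM ZnCl2 and reducing agents. Compound inhibition of binding was read as fluorescein polarization after 1 hr at room temperature.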

[2] = target: Lysosomal acid glucosylceramidase (Homo sapiens) (UniProt P04062); assay: Glucocerebrosidase-p2 (AID 348; in the data active means potency below about 10 µM; further: potency means the concentration at half of the fitted maximal effect); conditions: purified GBA, blue fluorogenic substrate, 40 min
Sequence of Lysosomal acid glucosylceramidase (Homo sapiens) (P04062 whole entry, looked up): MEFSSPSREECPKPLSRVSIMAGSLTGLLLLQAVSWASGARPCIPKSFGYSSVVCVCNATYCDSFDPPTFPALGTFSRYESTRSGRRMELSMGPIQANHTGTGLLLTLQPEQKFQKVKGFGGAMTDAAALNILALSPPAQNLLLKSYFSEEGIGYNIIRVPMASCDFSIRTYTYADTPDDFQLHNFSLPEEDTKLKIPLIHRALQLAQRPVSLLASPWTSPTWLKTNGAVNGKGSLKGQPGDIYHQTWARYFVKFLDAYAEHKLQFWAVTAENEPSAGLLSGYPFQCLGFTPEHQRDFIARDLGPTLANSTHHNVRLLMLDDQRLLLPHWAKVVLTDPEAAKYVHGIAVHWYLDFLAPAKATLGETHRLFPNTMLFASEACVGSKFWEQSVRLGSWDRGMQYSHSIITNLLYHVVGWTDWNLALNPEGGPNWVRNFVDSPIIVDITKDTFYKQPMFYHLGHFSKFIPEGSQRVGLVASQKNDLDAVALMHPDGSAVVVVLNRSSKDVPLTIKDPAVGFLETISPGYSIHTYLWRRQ
Summary of the method: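 Normal human glucocerebrosidase (0.2 nM) with blue fluorogenic substrate (80 uM final) in citrate/phosphate pH 5.9 with 10mM sodium taurocholate, 0.01% tween-20; 40 min RT, NaOH/glycine stop; fluorescence Ex 365/Em 440; AC50 from a titration from 0.6 nM upwards.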

[3] = AP1 Signaling Pathway (AID 357);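 further: ME-180 reporter cells stimulated with EGF at its EC50 level; on the % scale 0 is the no-effect control and ±100 the full control effect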
Summary of the method: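 Modulation of EGF-driven AP-1 transcription was assessed with a beta-lactamase reporter in ME-180 cells. Compound and EC50 EGF were co-incubated 5 hours at 37 °C before 2.5-hour CCF4 loading at room temperature and dual-emission reading.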

[4] = target: Cytochrome P450 1A2 (Homo sapiens) (UniProt P05177); assay: p450-cyp1a2 (AID 410; calls by dose curve; further: potency means the concentration at half of the fitted maximal effect;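 on activity change, negative = inhibition: -100% = full effect of reference inhibitor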)
Sequence of Cytochrome P450 1A2 (Homo sapiens) (P05177 whole entry, looked up): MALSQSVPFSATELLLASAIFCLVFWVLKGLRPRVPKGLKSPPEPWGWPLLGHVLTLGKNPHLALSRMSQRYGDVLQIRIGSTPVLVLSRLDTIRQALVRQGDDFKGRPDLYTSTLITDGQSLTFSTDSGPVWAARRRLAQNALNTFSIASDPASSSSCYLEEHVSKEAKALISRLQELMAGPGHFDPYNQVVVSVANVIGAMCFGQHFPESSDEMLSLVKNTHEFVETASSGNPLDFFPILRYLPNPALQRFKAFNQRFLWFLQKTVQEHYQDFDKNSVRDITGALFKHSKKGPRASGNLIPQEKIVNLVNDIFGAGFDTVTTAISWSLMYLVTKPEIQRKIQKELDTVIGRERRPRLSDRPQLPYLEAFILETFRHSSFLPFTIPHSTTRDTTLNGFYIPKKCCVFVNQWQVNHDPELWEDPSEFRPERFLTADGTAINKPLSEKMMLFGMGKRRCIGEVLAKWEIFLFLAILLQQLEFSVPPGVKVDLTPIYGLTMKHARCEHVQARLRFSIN
Summary of the method: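 Luminescent demethylation readout: Luciferin-ME (100uM, equal to Km) turned over by 20nM CYP1A2 for 60 min at room temperature after NADPH regeneration addition, following 10 min compound preincubation. Normalization used 57 uM furafylline as full inhibition.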

[5] = NFAT Signaling Pathway (AID 444); conditions: Jurkat NFAT-bla M1, carbachol, beta-lactamase ratio, 5 h; at 7.69 µM (top of the series);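 further: carbachol stimulus at about its EC50 of 1 µM final; on the % scale 0 is the no-effect control and ±100 the full control effect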
Summary of the method: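 Read-out: CCF4 FRET ratio (460 nm/530 nm) after 1 h RT dye loading, used for %activity and AC50 from titration series. Cells: Jurkat NFAT-β-lactamase/M1 line, treated with compound plus 1 uM carbachol for 5 h, 37 °C.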

[6] = Stat Signaling Pathway (AID 446);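 further: ME-180 cervical cancer cells given 40 pM IL-6 alongside compound; SIE-controlled beta-lactamase reporter measured as 460/530 nm FRET emission ratio; on the % scale 0 is the no-effect control and ±100 the full control effect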
Summary of the method: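 FRET read-out (405 nm excitation, 460/530 nm emission) of a beta-lactamase reporter under a STAT-inducible element in ME-180 cervical carcinoma cells. Cells with compound receive 40 pM IL-6 for 5 h. Values are normalised to AC90 stimulation and AC90 JAK-inhibitor controls.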

[7] = target: Glucocorticoid receptor (Homo sapiens) (UniProt P04150); assay: GR-EFC Redistribution (AID 451; calls by dose curve; further: potency means the concentration at half of the fitted maximal effect); conditions: CHO-K1 GR-EFC translocation, beta-gal luminescence, 2 h
Sequence of Glucocorticoid receptor (Homo sapiens) (P04150 whole entry, looked up, the tested form may be a part): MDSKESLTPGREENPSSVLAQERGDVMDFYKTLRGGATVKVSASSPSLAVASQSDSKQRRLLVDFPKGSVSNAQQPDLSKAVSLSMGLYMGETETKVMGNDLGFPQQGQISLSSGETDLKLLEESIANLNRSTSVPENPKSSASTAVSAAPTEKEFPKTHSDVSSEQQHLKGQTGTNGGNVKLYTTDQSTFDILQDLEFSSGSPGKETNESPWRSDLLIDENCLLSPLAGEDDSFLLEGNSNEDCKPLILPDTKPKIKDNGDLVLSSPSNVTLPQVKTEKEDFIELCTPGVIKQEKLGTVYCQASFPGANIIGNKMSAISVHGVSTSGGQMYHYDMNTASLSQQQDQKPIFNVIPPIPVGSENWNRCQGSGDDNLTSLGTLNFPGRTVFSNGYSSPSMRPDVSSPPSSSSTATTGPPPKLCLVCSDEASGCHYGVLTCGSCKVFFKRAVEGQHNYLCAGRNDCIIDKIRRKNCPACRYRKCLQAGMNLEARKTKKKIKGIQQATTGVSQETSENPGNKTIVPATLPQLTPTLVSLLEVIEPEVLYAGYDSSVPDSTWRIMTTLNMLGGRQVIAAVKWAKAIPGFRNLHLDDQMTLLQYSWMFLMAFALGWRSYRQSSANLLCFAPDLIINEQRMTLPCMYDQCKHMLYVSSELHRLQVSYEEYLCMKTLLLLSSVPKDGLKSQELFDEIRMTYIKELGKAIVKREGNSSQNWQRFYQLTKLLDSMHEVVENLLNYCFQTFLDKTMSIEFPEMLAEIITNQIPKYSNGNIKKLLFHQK
Summary of the method: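 Translocation of GR-ED fusion to nuclear EA restores b-gal, read by luminescence after 1 h room-temperature detection. Engineered CHO-K1 biosensor cells, 1,000/well, exposed 2 h at 37 C to titrations up to 46 uM final.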

[8] = target: Mitogen-activated protein kinase 10 (Mus musculus) (UniProt Q61831); assay: JNK3 AlphaScreen Assay (AID 530);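 further: kinase came from lysate of stimulated human HepG2 cells; signal reports phosphorylation of biotinylated GST-cJun 1-79 at Ser73 with 10 µM ATP; on the % scale 0 is the no-effect control and ±100 the full control effect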
Summary of the method: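 qHTS titrations with 15 min compound pre-incubation before adding ATP (10 uM final). Read-out: AlphaScreen of Ser73-phosphorylated biotin-GST-cJun using HepG2 lysate JNK3 activated by IL-1β and TNFα.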

[9] = target: 3',5'-cyclic-AMP phosphodiesterase 4B (Homo sapiens) (UniProt Q07343); assay: qHTS Assay for Inhibitors of PDE-IV (AID 607; active means well fitted activation curve with a large enough effect in the main read-out, with a control signal flat, not every such curve was filed as active; further: % of control where 0% means no effect)
Sequence of 3',5'-cyclic-AMP phosphodiesterase 4B (Homo sapiens) (Q07343 whole entry, looked up): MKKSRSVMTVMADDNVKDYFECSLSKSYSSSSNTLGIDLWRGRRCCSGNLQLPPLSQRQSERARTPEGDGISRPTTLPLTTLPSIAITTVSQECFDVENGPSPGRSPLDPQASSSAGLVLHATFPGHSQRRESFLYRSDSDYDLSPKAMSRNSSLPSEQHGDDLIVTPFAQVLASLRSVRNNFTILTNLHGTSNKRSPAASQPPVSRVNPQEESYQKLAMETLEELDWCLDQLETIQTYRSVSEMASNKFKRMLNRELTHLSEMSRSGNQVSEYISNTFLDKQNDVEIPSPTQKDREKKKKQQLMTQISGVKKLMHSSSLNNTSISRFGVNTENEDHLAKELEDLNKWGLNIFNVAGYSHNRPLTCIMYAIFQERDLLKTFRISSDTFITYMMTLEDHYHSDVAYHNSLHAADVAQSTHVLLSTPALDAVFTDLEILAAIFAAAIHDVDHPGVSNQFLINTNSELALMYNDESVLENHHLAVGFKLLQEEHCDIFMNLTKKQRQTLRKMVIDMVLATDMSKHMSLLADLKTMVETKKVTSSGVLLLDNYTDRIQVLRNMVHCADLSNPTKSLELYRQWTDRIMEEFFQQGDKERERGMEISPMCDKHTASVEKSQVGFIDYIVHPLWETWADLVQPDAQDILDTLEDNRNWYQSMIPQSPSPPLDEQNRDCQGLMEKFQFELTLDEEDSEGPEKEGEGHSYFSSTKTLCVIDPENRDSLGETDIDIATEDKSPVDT
Summary of the method: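 Cell-based read-out of cAMP via a modified cyclic nucleotide-gated channel and membrane potential dye (535/590 nm) in HEK293 cells expressing PDE4 endogenously. Compounds tested up to 22.9 uM final; 100 uM RO 20-1724 reference.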

[10] = target: Cytochrome P450 2C9 (Homo sapiens) (UniProt P11712); assay: qHTS Assay for Inhibitors and Substrates of Cytochrome P450 2C9 (AID 883; active means well fitted curve in the direction sought with a large enough effect; an effect the other way counts as inactive or inconclusive; further: on the % scale 0 is the no-effect control and ±100 the full control effect; nearly all actives have a fitted effect of over 60% in size)
Sequence of Cytochrome P450 2C9 (Homo sapiens) (P11712 whole entry, looked up): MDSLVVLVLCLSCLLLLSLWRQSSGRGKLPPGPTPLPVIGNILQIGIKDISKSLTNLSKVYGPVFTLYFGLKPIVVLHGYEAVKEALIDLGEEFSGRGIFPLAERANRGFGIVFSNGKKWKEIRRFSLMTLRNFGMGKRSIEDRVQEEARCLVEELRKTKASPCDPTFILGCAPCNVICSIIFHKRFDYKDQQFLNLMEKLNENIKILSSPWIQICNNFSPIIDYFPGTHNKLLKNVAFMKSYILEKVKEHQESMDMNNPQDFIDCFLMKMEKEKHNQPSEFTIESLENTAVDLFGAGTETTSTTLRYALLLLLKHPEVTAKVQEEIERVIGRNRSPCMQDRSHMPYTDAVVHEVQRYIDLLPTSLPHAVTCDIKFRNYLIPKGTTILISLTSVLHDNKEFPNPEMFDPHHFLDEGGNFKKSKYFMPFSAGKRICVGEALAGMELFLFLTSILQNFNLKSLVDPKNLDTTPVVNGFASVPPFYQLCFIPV
Summary of the method: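 Inhibition of CYP2C9 is scored as loss of luminescence, with 57uM sulphaphenazole defining 100% inhibition. Substrate Luciferin-H is used at 100uM, equal to its KM; enzyme at 10nM in 25mM KPO4, 60 min at 37C with NADPH regeneration.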

[11] = qHTS Assay for Lipid Storage Modulators (AID 1519; calls by dose curve); conditions: Drosophila S3 cells, BODIPY lipid droplet/cell ratio, laser cytometry, cells loaded with oleic acid; for activity change, negative = inhibition: at 57.5 µM (top of the series)
Summary of the method: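 Cells seeded at 5,000 per well were treated with compounds over a concentration series and loaded with oleic acid (400 uM, as added). Lipid droplet fluorescence (488 nm excitation, 500-530 nm channel) was read by laser-scanning cytometry and normalized to 20 uM Triacsin C.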

[12] = target: Cytochrome P450 2D6 (Homo sapiens) (UniProt P10635); assay: qHTS Assay for Inhibitors and Substrates of Cytochrome P450 2D6 (AID 891; active means well fitted curve in the direction sought with a large enough effect; an effect the other way counts as inactive or inconclusive; further: potency means the concentration at half of the fitted maximal effect; nearly all actives have a fitted effect of over 60% in size)
Sequence of Cytochrome P450 2D6 (Homo sapiens) (P10635 whole entry, looked up): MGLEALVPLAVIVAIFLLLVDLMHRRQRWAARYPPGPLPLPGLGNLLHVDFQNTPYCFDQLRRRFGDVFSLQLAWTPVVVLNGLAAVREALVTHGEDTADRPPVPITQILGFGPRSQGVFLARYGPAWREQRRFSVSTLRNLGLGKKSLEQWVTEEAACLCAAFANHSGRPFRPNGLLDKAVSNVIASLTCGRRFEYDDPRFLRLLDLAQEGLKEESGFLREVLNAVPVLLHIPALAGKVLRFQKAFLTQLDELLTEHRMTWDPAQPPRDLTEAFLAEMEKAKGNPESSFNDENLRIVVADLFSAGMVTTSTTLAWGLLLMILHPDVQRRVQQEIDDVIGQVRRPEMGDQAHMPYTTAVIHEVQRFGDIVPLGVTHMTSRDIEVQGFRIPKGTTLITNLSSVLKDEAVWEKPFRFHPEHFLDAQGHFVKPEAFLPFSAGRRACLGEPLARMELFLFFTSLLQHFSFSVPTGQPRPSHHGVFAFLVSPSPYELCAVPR
Summary of the method: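 Luminescent read-out of luciferin formed by 5 nM human CYP2D6 demethylating 30 uM Luciferin-ME EGE (Km level) over 60 min at room temperature after NADPH regeneration addition. Data normalized to full inhibition by 1.43 uM quinidine.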

[13] = target: Cytochrome P450 3A4 (Homo sapiens) (UniProt P08684); assay: qHTS Assay for Activators of Cytochrome P450 3A4 (AID 885; active means well fitted curve in the direction sought with a large enough effect; an effect the other way counts as inactive or inconclusive; further: nearly all actives have a fitted effect of over 65% in size)
Sequence of Cytochrome P450 3A4 (Homo sapiens) (P08684 whole entry, looked up): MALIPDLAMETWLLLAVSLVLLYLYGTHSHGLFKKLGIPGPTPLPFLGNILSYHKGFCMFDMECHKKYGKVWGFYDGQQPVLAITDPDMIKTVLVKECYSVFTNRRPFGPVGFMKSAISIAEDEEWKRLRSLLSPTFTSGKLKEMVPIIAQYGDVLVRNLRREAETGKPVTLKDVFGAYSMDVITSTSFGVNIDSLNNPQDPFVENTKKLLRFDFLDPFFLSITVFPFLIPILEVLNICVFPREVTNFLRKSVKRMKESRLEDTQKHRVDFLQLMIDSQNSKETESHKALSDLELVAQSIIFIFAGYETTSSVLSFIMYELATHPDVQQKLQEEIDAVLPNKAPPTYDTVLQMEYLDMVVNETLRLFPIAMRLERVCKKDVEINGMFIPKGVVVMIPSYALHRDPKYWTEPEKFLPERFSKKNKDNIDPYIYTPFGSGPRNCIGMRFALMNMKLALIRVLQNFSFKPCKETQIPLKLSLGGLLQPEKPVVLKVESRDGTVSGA
Summary of the method: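 Luminescent readout of luciferin formed from 25 uM Luciferin-PPXE (KM level) by 20 nM CYP3A4 in 200 mM KPO4, with 60 min NADPH-driven reaction at room temperature after 10 min compound exposure. Ketoconazole (57 uM) defined 100% inhibition.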

[14] = measured here: cell count channel max response
[15] = measured here: lipid channel max response

## CN1CCCC2(CCN(C(=O)c3ccncc3)CC2)C1
[1]
  Potency: > 20 µM (inactive)
[2]
  Potency: > 11.4 µM (inactive)
[3]
  outcome: inactive
[4]
  Potency: inactive
[5]
  activity change, negative = inhibition: -16.6% (inactive)
[6]
  outcome: inactive
[7]
  Potency: > 46 µM (inactive)
[8]
  outcome: inactive
[9]
  Potency: inactive
[10]
  Potency: inactive
[11]
  activity change, negative = inhibition: 2.07% (inactive)
[11]; [14]
  max response: 15.5%
[11]; [15]
  max response: 19.9%

## c1ccc(N2CCC3(CCNCC3)CC2)cc1
[1]
  Potency: > 20 µM (inactive)
[2]
  Potency: > 11.4 µM (inactive)
[3]
  outcome: inactive
[4]
  Potency: inactive
[5]
  activity change, negative = inhibition: -12.2% (inactive)
[7]
  Potency: > 46 µM (inactive)
[8]
  outcome: inactive
[9]
  Potency: inactive
[11]
  activity change, negative = inhibition: -3.07% (inactive)
[11]; [14]
  max response: -7.04%
[11]; [15]
  max response: -8.78%

## c1csc(CN2CCC3(CCNCC3)CC2)n1
[1]
  Potency: > 20 µM (inactive)
[2]
  Potency: > 11.4 µM (inactive)
[3]
  outcome: inactive
[4]
  Potency: inactive
[5]
  activity change, negative = inhibition: -5.8% (inactive)
[7]
  Potency: > 46 µM (inactive)
[8]
  outcome: inactive
[11]
  activity change, negative = inhibition: -2.74% (inactive)
[11]; [14]
  max response: 11.7%
[11]; [15]
  max response: 11%

## CC(C)CN1CC2(CCN(C(=O)c3ccncc3)CC2)C1
[1]
  Potency: > 20 µM (inactive)
[2]
  Potency: > 11.4 µM (inactive)
[3]
  outcome: inactive
[4]
  Potency: inactive
[6]
  outcome: inactive
[7]
  Potency: > 46 µM (inactive)
[8]
  outcome: inactive
[12]
  Potency: 3.98 µM (active)
[11]
  activity change, negative = inhibition: -1.63% (inactive)
[11]; [14]
  max response: 11.7%
[11]; [15]
  max response: 11.8%

## CC(C)CN1CC2(CCN(C(=O)Oc3ccccc3)CC2)C1
[1]
  Potency: > 20 µM (inactive)
[2]
  Potency: > 11.4 µM (inactive)
[3]
  outcome: inactive
[4]
  Potency: inactive
[5]
  activity change, negative = inhibition: -14.8% (inactive)
[6]
  outcome: inactive
[7]
  Potency: > 46 µM (inactive)
[8]
  outcome: inactive
[9]
  Potency: inactive
[11]
  activity change, negative = inhibition: 2.95% (inactive)
[11]; [14]
  max response: -4.14%
[11]; [15]
  max response: 1.27%

## c1cnc(N2CC[C@@]3(CCCNC3)C2)nc1
[1]
  Potency: > 20 µM (inactive)
[2]
  Potency: > 11.4 µM (inactive)
[3]
  outcome: inactive
[4]
  Potency: 25.1 µM (active)
[5]
  activity change, negative = inhibition: -23.9% (inactive)
[6]
  outcome: inactive
[7]
  Potency: > 46 µM (inactive)
[8]
  outcome: inactive
[9]
  Potency: inactive
[13]
  Potency: inactive
[12]
  Potency: 7.94 µM (active)
[11]
  activity change, negative = inhibition: 6.19% (inactive)
[11]; [14]
  max response: 20.5%
[11]; [15]
  max response: 29%

## c1csc(CN2CC3(CCNCC3)C2)n1
[2]
  Potency: > 11.4 µM (inactive)
[3]
  outcome: inactive
[4]
  Potency: inactive
[6]
  outcome: inactive
[7]
  Potency: > 46 µM (inactive)
[8]
  outcome: inactive
[9]
  Potency: inactive
[11]
  activity change, negative = inhibition: 9.28% (inactive)
[11]; [14]
  max response: 10.7%
[11]; [15]
  max response: 24.8%
